PubChem BioAssay AID504423 (Broad Institute, 2011)
Several values for one entry are separate records, joined by “and”; a condition that tells them apart may be missing. Equal entries are not always repeated. Out of some 340,000 compounds screened, about 260 (0.076%) were called active. This is one part of a sample in which actives are shown more often than they occur.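 The calls were made as follows: active = highest replicate inhibition at or above 60% at 9 µM, even if other replicates fall short; inactive = all replicates below 60% inhibition.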

system: Kaposi's sarcoma herpesvirus LANA C-terminal domain (residues 932-1162) DNA binding; assay: blockers of LANA C-terminal domain DNA interaction – biochemical, fluorescence polarization, FAM-LBS DNA, MBP-C-LANA, single point, primary screen (AID 504423); details: at 9 µM, active compounds read high;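 also: 0% = neutral control wells and 100% = 4 µM acridine orange control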

inhibition, active:
O=c1ccc2c(-c3ccccc3S(=O)(=O)O)c3ccc(O)c(O)c3oc-2c1O 101%
Oc1ccc2ccc3cccc[n+]3c2c1 141%
COc1ccc(CN2CCN(Cc3ccc(OC)c(OC)c3OC)CC2)cc1 79%

inhibition, inactive:
Cc1cc(Br)ccc1SCC(=O)OCC(=O)NCc1ccc2c(c1)OCO2 -1.13%
O=C1Nc2cc(C(=O)N3CCC(N4CCCCC4)CC3)ccc2S/C1=C\c1ccccc1 -4.28%
Cc1cccc(-c2nc3c(c(SCC(=O)N4CCOCC4)n2)CCCC3)c1 -0.478%
COc1cc(OC)cc(-c2c(-c3cccs3)c3cc(-c4ccc(OC)nc4)ccc3n2C)c1 -0.213%
CCOC(=O)CC(NC(=O)C1c2ccccc2Oc2ccccc21)c1ccc(C)cc1 (stereo not given) 1.2%
Cc1cc(C)c(NC(=O)CN2CCCCCC2)c(C)c1 1.26%
Cc1c(N=Nc2ccc(N(C)C)cc2)c(=O)n(-c2ccccc2)n1C -5.21%
CC(C)n1c(=S)[nH]c2cc(C(F)(F)F)ccc21 -0.144%
O=C1C=C(c2cccc(Cl)c2O)C[C@@H](c2ccc(F)cc2)C1 0.749%
O=C(CNCc1ccc(Cl)cc1)Nc1cccc(C(=O)O)c1 0.621%
CC(C(=O)N(C)CC(=O)Nc1ccccc1C(F)(F)F)N1C(=O)c2ccccc2C1=O (stereo not given) 1.14%
Cc1ccc2c(c1)N(CC(=O)N1CCCc3ccccc31)C(=O)C(C)O2 (stereo not given) 2.64%
COCc1ccc(CN2CCC(Oc3ccc(C(=O)NCc4ccccn4)cc3)CC2)o1 -1.54%
COc1ccccc1N1CCN(Cc2ccc(OC)c3ccccc23)CC1 -3.69%
O=C(NCc1ccncc1)c1cccc(NS(=O)(=O)c2ccc(F)c(F)c2)c1 -0.916%
Cc1ccc(OCCNC(=O)c2cccc(S(=O)(=O)N3CCN(Cc4ccccc4)CC3)c2)cc1 -0.305%
S=C(Nc1cccc(Br)c1)N1CCn2cccc2C1c1cccnc1 (stereo not given) 0.461%
CC(C)n1c(NCc2c[nH]c3ccccc23)nc2ccccc21 -1.36%
CCC1C(=O)NCCN1C(=O)c1ccc2nc(Cc3ccc(OC)cc3)oc2c1 (stereo not given) -0.899%
Clc1ccc(C2=CSC3=Nc4cccc5cccc(c45)N23)cc1 0.203%
CCN1C[C@@H]2[C@@H]3C(=O)N(C)C(=O)[C@@H]3[C@](C)(C1=O)N2C(=O)c1ccccc1 -2.13%
CC(C)Cn1c(=O)c2ccccc2n2c(CCC(=O)NCc3ccccn3)nnc12 -0.283%
O=C(CSc1ccsc1[N+](=O)[O-])N1CCCCC1 1.32%
CCC(=O)OCc1c(C(F)(F)F)nn(C)c1Oc1cccc(C(F)(F)F)c1 0.811%
CCCN(CC(=O)Nc1ccccc1C)C(=O)c1ccc(OCC(=O)N2CCOCC2)c(OCC)c1 0.13%
COC(=O)c1ccc([C@@H](O)[C@H](C)C(=O)CC(=O)OC(C)(C)C)cc1 2.15%
Cn1c(SCC(=O)N2CCCCC2)nc2c(c1=O)SCC2 -1.34%
Cc1cc(C)n2nc(C(=O)OCC(=O)N(C)CC(=O)Nc3ccc(F)cc3)nc2n1 0.686%
COc1ccc(-c2c(C)nn3c(N4CCC(C(=O)N5CCCCC5)CC4)cc(C)nc23)cc1OC -1.26%
O=C(Cc1ccc(S(=O)(=O)N2CCOCC2)s1)Nc1ccc(Br)c(C(F)(F)F)c1 -0.373%
Cc1cc2nc(SCCN3CCOCC3)[nH]c2cc1C -0.479%
S=c1[nH]ccn1-c1ccc(Cl)cc1 -5.31%
COc1ccc(/C=N/NC(=O)Cn2cc(C(F)(F)F)ccc2=O)cc1 0.0809%
c1ccc(CSc2ncnc3c2sc2nc(N4CCOCC4)c4c(c23)CCCC4)cc1 0.637%
O=C(Nc1c(Br)cc2c(c1Br)Cc1ccccc1-2)C(F)(F)F -0.671%
COc1ccc(C2CC(=O)Oc3ccc(C(C)(C)C)cc32)cc1 (stereo not given) -0.823%
CCOC(=O)c1cc(C(=O)Nc2ccc(S(=O)(=O)Nc3ccc(OC)cc3)cc2)nn1C -1.57%
CCC(CC)C(=O)Nc1cc(C(=O)OC)cc(C(=O)OC)c1 -1.15%
CO/N=C(\C(=O)N[C@@H]1C(=O)N2C(C(=O)O)=C(COC(C)=O)CS[C@H]12)c1csc(N)n1 (stereo in doubt) 8.29% and 6.28% and 10.6%
Cc1ccc2c(=O)oc(N(C)C)nc2c1 0.463%
CCN(CC)P(=O)(/C(Cl)=C\Nc1c(C)n(C)n(-c2ccccc2)c1=O)N(CC)CC -1.51%
COc1ccc2c(c1)c1ncn(Cc3ccccn3)c(=O)c1n2C -1.99%
Clc1ccc(-c2nnc(-c3ccccc3)nc2N2CCSCC2)cc1 -0.189%
Fc1ccccc1Cc1ccc(Cl)nn1 -0.587%
CC1(c2nnc(-c3ccncc3)o2)CC(c2cccnc2)=NO1 (stereo not given) -1.07%
NC(N)=NCCCc1cn(CC(=O)N2CCNCC2)nn1 -0.256%
CCC(Sc1nncn1C)C(=O)Nc1nnc(-c2ccc(Cl)cc2)s1 (stereo not given) -3.46%
CCOc1ncccc1C(=O)NCCc1ccc(OC)cc1 0.452%
N=C1c2ccccc2-c2ccccc21 1.95%
CCOc1ccc(NC(=O)c2cccc3c2C(=O)N(CC2CCCO2)C3)cc1 (stereo not given) -0.819%
Cn1c(N2CCOCC2)c(C=O)c2ccccc21 0.207%
O=C1CCCc2c1[nH]c1ccc(Br)cc21 -0.926%
